Source: PubChem BioAssay (NCI)
About 83,000 compounds went through this panel and 20% of them were active in at least one assay; those are over-represented in the sample as a whole.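 The endpoint reported here, percent growth, reads 100 for growth as untreated, 0 for no net growth and -100 for all cells dead.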 Active and inactive are the calls of the source. How the source made its calls: active means growth percent below 10; inactive means the rest.

Tests used:
Assay in all cases: NCI-60 one-dose screen, 48 h (100 = growth as untreated, 0 = no growth, -100 = all killed)
NCI-H226 lung = conditions: 10 µM unless noted
NCI-H322M lung = conditions: 10 µM unless noted
HOP-62 NSCLC = conditions: 10 µM unless noted
NCI-H460 lung = conditions: 10 µM unless noted
HOP-92 NSCLC = conditions: 10 µM
NCI-H522 lung = conditions: 10 µM unless noted
A549/ATCC NSCLC = conditions: 10 µM unless noted
786-0 renal = conditions: 10 µM unless noted
COLO 205 colon = conditions: 10 µM unless noted
DU-145 prostate = conditions: 10 µM unless noted
K-562 leukemia = conditions: 10 µM unless noted
MALME-3M melanoma = conditions: 10 µM unless noted
MDA-MB-231 breast = conditions: 10 µM unless noted
RXF 393 renal = conditions: 10 µM unless noted
SF-268 CNS = conditions: 10 µM unless noted
SF-295 CNS = conditions: 10 µM unless noted
SF-539 CNS = conditions: 10 µM unless noted
UACC-257 melanoma = conditions: 10 µM unless noted
M14 melanoma = conditions: 10 µM unless noted
NCI-H23 lung = conditions: 10 µM unless noted

Measured: growth

O=c1[nH]c2ccccc2cc1CSc1ccccc1Nc1nccc(-c2ccc(Cl)cc2)n1
inactive: NCI-H226 lung 94.1% | NCI-H322M lung 94.1% | HOP-62 NSCLC 95.6% | NCI-H460 lung 97.5% | HOP-92 NSCLC 83.5% | NCI-H522 lung 97.4% | A549/ATCC NSCLC 95.4% | 786-0 renal 101% | COLO 205 colon 125% | DU-145 prostate 102% | K-562 leukemia 94.7% | MALME-3M melanoma 86.1% | MDA-MB-231 breast 84.5% | RXF 393 renal 93.5% | SF-268 CNS 94.6% | SF-295 CNS 95.5% | SF-539 CNS 82.7% | UACC-257 melanoma 104% | M14 melanoma 108%

O=C(CSc1nc2ccccc2c(=O)n1-c1ccccc1)Nc1ccc(-c2nc3ccc([N+](=O)[O-])cc3[nH]2)cc1
inactive: NCI-H322M lung 97.8% | HOP-62 NSCLC 99.1% | NCI-H460 lung 63.5% | HOP-92 NSCLC 99.1% | NCI-H522 lung 75.2% | A549/ATCC NSCLC 93.4% | 786-0 renal 95.2% | COLO 205 colon 110% | DU-145 prostate 84.2% | K-562 leukemia 42.7% | MALME-3M melanoma 71.1% | MDA-MB-231 breast 76.8% | RXF 393 renal 64.5% | SF-268 CNS 76.2% | SF-295 CNS 103% | SF-539 CNS 78.2% | UACC-257 melanoma 95.8% | M14 melanoma 93.3%

NS(=O)(=O)c1ccc(Nc2nc(SCc3ccccc3)nc3ccccc23)cc1
inactive: NCI-H226 lung 76.8% | NCI-H322M lung 88.7% | HOP-62 NSCLC 86.2% | NCI-H460 lung 45.1% | HOP-92 NSCLC 55.4% | NCI-H522 lung 81.3% | A549/ATCC NSCLC 52.6% | 786-0 renal 40.3% | COLO 205 colon 79.6% | DU-145 prostate 61.7% | K-562 leukemia 14.4% | MALME-3M melanoma 81.7% | MDA-MB-231 breast 53.9% | RXF 393 renal 45.5% | SF-268 CNS 73.2% | SF-295 CNS 59.9% | SF-539 CNS 48.8% | UACC-257 melanoma 92.8% | M14 melanoma 75%

O=C(Cn1cc[n+](CC(=O)c2ccc(-c3ccccc3)cc2)c1)Nc1cccc2cccnc12
inactive: NCI-H23 lung 76.8% | NCI-H322M lung 95.7% | HOP-62 NSCLC 88.4% | NCI-H460 lung 87.8% | NCI-H522 lung 42.3% | A549/ATCC NSCLC 88.1% | 786-0 renal 95.8% | COLO 205 colon 74.2% | DU-145 prostate 86.4% | K-562 leukemia 50.5% | MDA-MB-231 breast 73.1% | RXF 393 renal 98.3% | SF-268 CNS 65.5% | SF-295 CNS 102% | SF-539 CNS 79.1% | UACC-257 melanoma 34.4% | M14 melanoma 85%

COc1ccc(-c2nc(C(Cl)Cl)nc3cc(-c4ccccc4)nn23)cc1
active: NCI-H322M lung -33.8% | HOP-62 NSCLC -11.5% | NCI-H460 lung -75.9% | HOP-92 NSCLC -14.8% | NCI-H522 lung -59.4% | A549/ATCC NSCLC -42.9% | COLO 205 colon -74.6% | DU-145 prostate -26.7% | K-562 leukemia 7.86% | MALME-3M melanoma -44.9% | MDA-MB-231 breast 6.65% | RXF 393 renal -82.1% | SF-295 CNS 9.62% | UACC-257 melanoma 4.58% | M14 melanoma -69%
inactive: NCI-H226 lung 63.2% | 786-0 renal 68.8% | SF-268 CNS 14.2% | SF-539 CNS 35.5%

COc1ccc(-c2nc3ccc(-c4nnc(SCC(=O)Nc5ccc(C(=O)/C=C/c6ccc(Cl)cc6)cc5)o4)cc3[nH]2)cc1
inactive: NCI-H226 lung 94.1% | NCI-H322M lung 100% | HOP-62 NSCLC 99.5% | NCI-H460 lung 104% | HOP-92 NSCLC 95% | NCI-H522 lung 95.3% | A549/ATCC NSCLC 105% | 786-0 renal 99.1% | COLO 205 colon 117% | DU-145 prostate 104% | K-562 leukemia 93.9% | MALME-3M melanoma 96.1% | MDA-MB-231 breast 94.8% | RXF 393 renal 98.2% | SF-268 CNS 94.9% | SF-295 CNS 95.9% | SF-539 CNS 87.1% | UACC-257 melanoma 107% | M14 melanoma 105%

CC(=O)c1ccc(Nc2nc(SCC(C)C)nc(-c3ccc(F)cc3)c2C#N)cc1
inactive: NCI-H226 lung 114% | NCI-H322M lung 116% | HOP-62 NSCLC 116% | NCI-H460 lung 109% | HOP-92 NSCLC 118% | NCI-H522 lung 103% | A549/ATCC NSCLC 109% | 786-0 renal 105% | COLO 205 colon 115% | DU-145 prostate 113% | K-562 leukemia 106% | MALME-3M melanoma 114% | MDA-MB-231 breast 106% | RXF 393 renal 118% | SF-268 CNS 114% | SF-295 CNS 118% | SF-539 CNS 105% | UACC-257 melanoma 106% | M14 melanoma 115%

Nc1cc(-c2c[nH]c3ccc(Br)cc23)nc2cc(-c3c[nH]c4ccc(Br)cc34)nn12
inactive: NCI-H226 lung 55.3% | NCI-H322M lung 39.8% | HOP-62 NSCLC 40% | A549/ATCC NSCLC 17.7% | DU-145 prostate 24.2% | MALME-3M melanoma 45.6% | RXF 393 renal 28.4% | SF-268 CNS 27.8% | UACC-257 melanoma 65%
active: NCI-H460 lung -24.8% | HOP-92 NSCLC -12.1% | NCI-H522 lung -64% | 786-0 renal -50.3% | COLO 205 colon -50.5% | K-562 leukemia 1.82% | MDA-MB-231 breast 7.95% | SF-295 CNS 6.52% | SF-539 CNS -4.74% | M14 melanoma -52.1%

CS(=O)(=O)c1ccc(-n2cc(/C=N/O)c(-c3ccccc3)n2)cc1
inactive: NCI-H226 lung 77.1% | NCI-H322M lung 81.7% | HOP-62 NSCLC 89.5% | NCI-H460 lung 93.9% | HOP-92 NSCLC 87.9% | NCI-H522 lung 70.3% | A549/ATCC NSCLC 77.2% | 786-0 renal 79.1% | COLO 205 colon 101% | DU-145 prostate 83.9% | K-562 leukemia 64.5% | MALME-3M melanoma 97.2% | MDA-MB-231 breast 72.4% | RXF 393 renal 78.6% | SF-268 CNS 70.9% | SF-295 CNS 87.3% | SF-539 CNS 71.1% | UACC-257 melanoma 90.1% | M14 melanoma 98.1%

Fc1ccc(-c2cc3nc(C(Cl)Cl)nc(-c4ccc(F)cc4)n3n2)cc1
inactive: NCI-H226 lung 79.1% | 786-0 renal 51.4% | K-562 leukemia 14.3% | SF-268 CNS 23.2% | SF-539 CNS 21.3% | UACC-257 melanoma 20.5%
active: NCI-H322M lung -30.3% | HOP-62 NSCLC -27.6% | NCI-H460 lung -52.9% | HOP-92 NSCLC -3.1% | NCI-H522 lung 0.105% | A549/ATCC NSCLC -26.8% | COLO 205 colon -70.2% | DU-145 prostate -18.4% | MALME-3M melanoma 9.81% | MDA-MB-231 breast 5.31% | RXF 393 renal -58.1% | SF-295 CNS 8.01% | M14 melanoma -4.2%

CCNC(=O)Oc1ccc(/C(=C(/C)c2ccccc2)c2ccc(OCCN3CCCCCC3)cc2)cc1
inactive: NCI-H226 lung 55% | NCI-H322M lung 71.1% | NCI-H522 lung 63.8% | A549/ATCC NSCLC 36.1% | DU-145 prostate 38.7% | SF-268 CNS 31.8%
active: HOP-62 NSCLC 6.15% | NCI-H460 lung -67.3% | HOP-92 NSCLC -12.8% | 786-0 renal -91.7% | COLO 205 colon -75.7% | K-562 leukemia 2.41% | MALME-3M melanoma -70.8% | MDA-MB-231 breast 6.37% | RXF 393 renal -7.37% | SF-295 CNS -1.08% | SF-539 CNS -74.5% | UACC-257 melanoma -48.9% | M14 melanoma -80.3%

CCCSc1nc(Nc2ccc(/C(C)=N\NC(N)=S)cc2)c(C#N)c(-c2ccccc2)n1
active: HOP-92 NSCLC -8.02% | RXF 393 renal -4.63%
inactive: NCI-H226 lung 49.4% | NCI-H322M lung 84.3% | HOP-62 NSCLC 84.2% | NCI-H460 lung 32.7% | NCI-H522 lung 85.2% | A549/ATCC NSCLC 43.7% | 786-0 renal 60.3% | COLO 205 colon 79.9% | DU-145 prostate 66.3% | K-562 leukemia 56.5% | MALME-3M melanoma 97.9% | MDA-MB-231 breast 72.9% | SF-268 CNS 103% | SF-295 CNS 51.8% | SF-539 CNS 36.4% | UACC-257 melanoma 105% | M14 melanoma 99.6%

O=c1[nH]c(Sc2sc3ccc(Cl)cc3c2CBr)nc(=S)[nH]1
inactive: NCI-H226 lung 55.1% | NCI-H322M lung 39.7% | HOP-62 NSCLC 28.2% | NCI-H460 lung 21.5% | NCI-H522 lung 13% | A549/ATCC NSCLC 39.8% | 786-0 renal 51% | COLO 205 colon 108% | DU-145 prostate 33.9% | K-562 leukemia 12% | MALME-3M melanoma 27.4% | MDA-MB-231 breast 35.9% | SF-268 CNS 48.9% | SF-295 CNS 23% | SF-539 CNS 32.1% | UACC-257 melanoma 44.1% | M14 melanoma 27.6%
active: RXF 393 renal 9.12%

CCCCCCCn1cc2c(N[C@H](C)c3ccccc3)ncnc2n1
inactive: NCI-H226 lung 100% | NCI-H322M lung 101% | HOP-62 NSCLC 95.7% | NCI-H460 lung 104% | HOP-92 NSCLC 94% | NCI-H522 lung 99.6% | A549/ATCC NSCLC 106% | 786-0 renal 105% | COLO 205 colon 115% | DU-145 prostate 98.1% | K-562 leukemia 106% | MALME-3M melanoma 94.2% | MDA-MB-231 breast 98.4% | RXF 393 renal 97.1% | SF-268 CNS 102% | SF-295 CNS 94.5% | SF-539 CNS 98.8% | UACC-257 melanoma 110% | M14 melanoma 99.8%

COc1ccc([C@@H]2[C@@H](O)C(=O)N2c2cc(OC)c(OC)c(OC)c2)cc1F
active: NCI-H460 lung 2.68% | NCI-H522 lung -49.6% | COLO 205 colon -79.8% | K-562 leukemia 8.16% | SF-295 CNS 5.85% | SF-539 CNS -0.902% | M14 melanoma 3.94%
inactive: NCI-H23 lung 15.9% | NCI-H322M lung 52.4% | HOP-62 NSCLC 28.3% | 786-0 renal 10% | DU-145 prostate 12.3% | MALME-3M melanoma 64.1% | MDA-MB-231 breast 21.3% | RXF 393 renal 24.9% | SF-268 CNS 32% | UACC-257 melanoma 58.6%
